From PubChem BioAssay (NCI)
The panel holds about 83,000 compounds, 20% with a hit somewhere; the sample as a whole holds those more often.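 Treatment: one concentration, 48 hours, 96-well format. Scoring: percent growth, with anything below 10 considered active.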 Unmarked numbers belong to inactive results. The source made the active and inactive calls.

test system: M14 melanoma; assay: NCI-60 one-dose screen, 48 h (100 = growth as untreated, 0 = no growth, -100 = all killed); conditions: 10 µM unless noted

SMILES	growth
C[C@]12C[C@@H](CO)[C@H](O)C[C@@H]1CC[C@@H]1[C@@H]2CC[C@]2(C)[C@@H](O)CC[C@@H]12	103%
[Cl][Hg][c]1cc[c]([Hg][Cl])o1	14.8%
NC(=S)c1cn(C2OC(CO)C(O)C2O)c2ncnc(N)c12 (centres undefined)	-57.9% (active)
COC(=O)CC[C@H](Cc1ccccc1)NC(=O)c1csc([C@@H](C[C@H](C(C)C)N(C)C(=O)[C@@H](NC(=O)[C@H]2CCCCN2C)C(C)C)OC(C)=O)n1	20.2%
